# Assay results taken from PubChem BioAssay (Tox21).
# Values without a mark were called inactive. Records with an inconclusive call do not appear. Entries that show only a call come without a potency. Activity calls are given as the source filed them. Unless noted, the call rests on the fitted dose curve.
# Experiments:
# [1] = Nuclear factor erythroid 2-related factor 2/antioxidant responsive element (Nrf2/ARE) small molecule agonists: qHTS cell viability counter screen in human keratinocytes (AID 1919968; active means well fitted curve in the direction sought with a large enough effect in the repeat runs; an effect the other way counts as inactive or inconclusive; further: nearly all actives have a fitted effect of over 55% in size; further: potency means the concentration at half of the fitted maximal effect)
# Outline: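 HaCaT ARE reporter line, 1,500 cells/well; 5 h settle, 37 C/5% CO2; cpd in DMSO pinned; 23 h exposure; CellTiter-Fluor, 1 h; fluorescence.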
# [2] = Nuclear factor erythroid 2-related factor 2/antioxidant responsive element (Nrf2/ARE) small molecule agonists: luciferase reporter gene qHTS assay in human keratinocytes (AID 1919969); further: nearly all actives have a fitted effect of over 35% in size; further: potency means the concentration at half of the fitted maximal effect
# [3] = target: Gonadotropin-releasing hormone receptor (Homo sapiens) (UniProt P30968); assay: Human gonadotropin-releasing hormone receptor (GnRHR) small molecule agonists, calcium flux assay in GnRHR-HEK293 cells (AID 1920063); further: nearly all actives have a fitted effect of over 35% in size
# Outline: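 GnRHR-HEK293, 1500 cells/well, 18 h 37 C/5% CO2; Ca dye 1 h 37 C; cpd pinned (DMSO), agonist mode; kinetic FL 480/540, 3 min, 1 s reads; 15 conc, n=3.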
# [4] = target: KiSS-1 receptor (Homo sapiens) (UniProt Q969F8); assay: Human kisspeptin (KISS1R) small molecule agonists, calcium flux assay in KISS1R-HEK293 cells (AID 1920064; active means well fitted curve in the direction sought with a large enough effect in the repeat runs; an effect the other way counts as inactive or inconclusive)
# Outline: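 Stable human KISS1R HEK293 line; 18 h plating, 37 C/5% CO2; calcium dye 1 h 37 C; compound pin transfer; kinetic fluorescence Ex/Em 480/540, 3 min.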
# [5] = G protein-coupled receptor (GPCR) small molecule agonists, calcium flux assay: HEK293 wild type cell line counter screen (AID 1920065)
# Outline: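 Kinetic fluorescence at Ex/Em 480/540, recorded every second over 3 min, served as the read-out after compound addition. Each compound was tested at 15 concentrations in triplicate on cells pre-loaded with calcium dye for 1 h.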
# [6] = p53 small molecule agonists, cell-based qHTS assay with human liver microsomes (AID 1963577);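 further: p53 response element beta-lactamase reporter cells with liver microsomes plus NADPH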
# Outline: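 Metabolically competent format: test substances, human liver microsomes and NADPH (both 0.5 mg/mL final) incubated with p53RE-bla cells 16 h at 37 C. Beta-lactamase reporter signal then quantified by fluorescence.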
# [7] = p53 small molecule agonists, cell-based qHTS assay with rat liver microsomes (AID 1963578)
# Outline: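 Each plate received p53RE-bla cells, then compound, then rat liver microsomes and NADPH (both 0.5 mg/mL final). Plates were held 16 h at 37 C, and beta-lactamase activity was detected with LiveBLAzer over 2 h.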
# [8] = p53 small molecule agonists, cell-based qHTS assay with rat liver microsomes: qHTS cell viability counter screen (AID 1963580); further: nearly all actives have a fitted effect of over 45% in size; further: potency means the concentration at half of the fitted maximal effect
# Outline: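 Viability is assessed in parallel with the p53 reporter read: HCT-116 p53RE-bla cells receive compounds plus rat microsomes and NADPH (0.5 mg/mL final apiece), incubate 16 h at 37 C, and then CellTiter-Glo luminescence is recorded.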
# [9] = p53 small molecule agonists, cell-based qHTS assay: qHTS cell viability counter screen (AID 1963581); further: nearly all actives have a fitted effect of over 45% in size; further: potency means the concentration at half of the fitted maximal effect
# Outline: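 HCT-116 p53RE-bla cells, 4,000/well, plated 5 h before compound pin transfer; 16 h at 37 C; bla substrate 2 h RT; then CellTiter-Glo, 30 min RT, luminescence.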
# [10] = p53 small molecule agonists, cell-based qHTS assay (AID 1963582; active means well fitted activation curve with a large enough effect in the signal ratio in the repeat runs, not every such curve was filed as active; the % refers to the signal ratio; further: potency means the concentration at half of the fitted maximal effect)
# Outline: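 Reporter line: p53RE-bla. Pre-incubation 5 h, 37 C, 5% CO2; compound (DMSO, pin tool) 16 h, 37 C; B/G FRET substrate 2 h RT; fluorescence intensity read.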
# [11] = target: 5-hydroxytryptamine receptor 2A (Homo sapiens) (UniProt P28223); assay: 5-hydroxytryptamine receptor 2A (HTR2A) small molecule agonists, cell-based qHTS assay (AID 1963587); further: nearly all actives have a fitted effect of over 30% in size
# Outline: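 CHO cells stably expressing human HTR2A, plated 18 h, loaded with calcium dye 1 h at 37 C. Agonist mode: compounds added and intracellular calcium fluorescence recorded kinetically for 2 min at 1 sec intervals.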
# [12] = target: Muscarinic acetylcholine receptor M1 (Homo sapiens) (UniProt P11229); assay: Cholinergic receptor muscarinic 1 (CHRM1) small molecule antagonists, cell-based qHTS assay (AID 1963588); further: nearly all actives have a fitted effect of over 40% in size
# Outline: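 CHRM1-CHO calcium-flux assay, antagonist mode. Cells were seeded 18 h, dye-loaded 1 h at 37 C and given compound for 5 min at RT, then acetylcholine was added at 50nM. FDSS fluorescence was read 3 min; 15 concentrations, three runs.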
# [13] = target: Muscarinic acetylcholine receptor M1 (Homo sapiens) (UniProt P11229); assay: Cholinergic receptor muscarinic 1 (CHRM1) small molecule agonists, cell-based qHTS assay (AID 1963589); further: nearly all actives have a fitted effect of over 35% in size
# Outline: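 Human M1 in stable CHO line; 18 h plating, 1 h dye load 37 C; cpd added (agonist mode); Ca2+ fluorescence kinetic read, 1 s intervals; 15 conc, 3 runs.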
# [14] = cAMP Responsive Elements (CRE) small molecule antagonists, cell-based qHTS assay (AID 1963591; active means well fitted inhibition curve with a large enough effect in the signal ratio in the repeat runs, not every such curve was filed as active; the % refers to the signal ratio)
# Outline: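 Beta-lactamase reporter read by FRET substrate (LiveBLAzer B/G) after 2 h at room temperature. CRE-bla HEK293T cells had received compound plus 0.25 uM (final) NKH477 for 3 h at 37 °C.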
# [15] = target: Beta-2 adrenergic receptor (Homo sapiens) (UniProt P07550); assay: Adrenergic beta2 receptor (ADRB2) small molecule antagonists, cell-based qHTS assay (AID 1963592); further: series mostly up to about 92 µM; nearly all actives have a fitted effect of over 50% in size
# Outline: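 Cells (CHO, stable ADRB2 overexpression) incubated 18-20hr at 37C; compounds added from DMSO; agonist mix (1nM isoproterenol, 100uM IBMX, 25uM Ro-20-1724) added; 0.5hr RT; d2-cAMP and anti-cAMP-cryptate added; 1hr RT; 665/615 nm read.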
# [16] = target: Beta-2 adrenergic receptor (Homo sapiens) (UniProt P07550); assay: Adrenergic beta2 receptor (ADRB2) small molecule agonists, cell-based qHTS assay (AID 1963593);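 further: CHO cells stably overexpressing human ADRB2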
# Outline: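 CHO cells stably over-expressing ADRB2 were plated overnight at 37C, then dosed with compounds plus a stimulation mix containing 100uM IBMX and 25uM Ro-20-1724 for 0.5hr at room temperature. cAMP was measured by HTRF competition, 1hr.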
# [17] = target: D(2) dopamine receptor (Homo sapiens) (UniProt P14416); assay: Dopamine D2 receptor (DRD2) small molecule agonists, cell-based qHTS assay (AID 1963594); further: nearly all actives have a fitted effect of over 35% in size; further: potency means the concentration at half of the fitted maximal effect
# Outline: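 HEK293 cells stably expressing human DRD2, pre-treated with PDE inhibitor Ro20-1724 (0.1 mM final) and compound 10 min at room temperature, then stimulated with NKH477 (200nM […]) for 30 min. cAMP read by HTRF (665/620 nm).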
# [18] = target: D(2) dopamine receptor (Homo sapiens) (UniProt P14416); assay: Dopamine D2 receptor (DRD2) small molecule antagonists, cell-based qHTS assay (AID 1963595; active means well fitted inhibition curve with a large enough effect in the signal ratio in the repeat runs, with a control signal flat; the % refers to the signal ratio)
# Outline: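 Cells were plated and grown for 24 h at 37 °C. Ro20-1724 (0.1 mM final) went in first, then compound for 10 min. NKH477 (200 nM) with quinpirole (12 nM) followed for 30 min at RT, then HTRF detection reagents for 1 h.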
# [19] = target: 5-hydroxytryptamine receptor 2A (Homo sapiens) (UniProt P28223); assay: 5-hydroxytryptamine receptor 2A (HTR2A) small molecule antagonists, cell-based qHTS assay (AID 1963586); further: nearly all actives have a fitted effect of over 45% in size; further: potency means the concentration at half of the fitted maximal effect
# Outline: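 Antagonist-mode intracellular calcium assay: DOI (4 nM) added after 5 min compound pre-incubation at room temperature to dye-loaded HTR2A-CHO cells. Fluorescence followed for 3 min, sampled every second.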
# [20] = cAMP Responsive Elements (CRE) small molecule agonists, cell-based qHTS assay (AID 1963590)
# Outline: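 HEK 293T CRE-bla, 2,000 cells/well, 18 h preincubation 37 C/5% CO2; cpds (DMSO) pinned, 3 h; LiveBLAzer B/G FRET substrate, 2 h RT.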
# Chain of Gonadotropin-releasing hormone receptor (Homo sapiens) (P30968 whole entry, looked up): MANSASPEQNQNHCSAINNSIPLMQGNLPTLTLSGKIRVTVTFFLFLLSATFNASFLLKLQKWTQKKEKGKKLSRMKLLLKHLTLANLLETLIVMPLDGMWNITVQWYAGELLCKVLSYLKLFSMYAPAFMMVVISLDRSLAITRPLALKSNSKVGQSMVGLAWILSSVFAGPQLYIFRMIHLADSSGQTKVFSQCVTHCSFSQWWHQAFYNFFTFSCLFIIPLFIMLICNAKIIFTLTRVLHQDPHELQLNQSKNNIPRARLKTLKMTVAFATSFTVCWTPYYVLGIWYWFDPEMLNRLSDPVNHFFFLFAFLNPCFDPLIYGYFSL
# Chain of Beta-2 adrenergic receptor (Homo sapiens) (P07550 whole entry, looked up): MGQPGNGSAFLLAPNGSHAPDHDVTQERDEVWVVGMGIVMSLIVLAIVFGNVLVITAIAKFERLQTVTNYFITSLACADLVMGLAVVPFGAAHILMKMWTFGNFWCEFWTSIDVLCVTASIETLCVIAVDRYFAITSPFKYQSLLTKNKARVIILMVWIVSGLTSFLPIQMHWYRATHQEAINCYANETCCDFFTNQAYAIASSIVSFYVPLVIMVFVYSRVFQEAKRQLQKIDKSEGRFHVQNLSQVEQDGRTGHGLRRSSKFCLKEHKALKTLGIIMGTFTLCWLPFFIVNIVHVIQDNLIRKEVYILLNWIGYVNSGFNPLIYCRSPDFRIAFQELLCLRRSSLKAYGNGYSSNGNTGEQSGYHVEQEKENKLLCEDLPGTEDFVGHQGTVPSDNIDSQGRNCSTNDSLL
# Chain of D(2) dopamine receptor (Homo sapiens) (P14416 whole entry, looked up): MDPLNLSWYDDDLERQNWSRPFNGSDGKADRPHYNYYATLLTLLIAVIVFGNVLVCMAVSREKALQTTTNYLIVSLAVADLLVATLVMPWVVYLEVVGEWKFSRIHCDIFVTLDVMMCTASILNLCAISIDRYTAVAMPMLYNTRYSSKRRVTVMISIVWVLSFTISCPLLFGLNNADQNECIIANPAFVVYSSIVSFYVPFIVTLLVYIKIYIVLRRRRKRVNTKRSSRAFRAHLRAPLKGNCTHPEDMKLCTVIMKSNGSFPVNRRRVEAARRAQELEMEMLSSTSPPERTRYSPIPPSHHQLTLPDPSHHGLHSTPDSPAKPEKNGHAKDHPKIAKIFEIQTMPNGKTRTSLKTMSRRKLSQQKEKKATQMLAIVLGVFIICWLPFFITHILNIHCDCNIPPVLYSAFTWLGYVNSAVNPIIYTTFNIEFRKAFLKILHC
# Chain of KiSS-1 receptor (Homo sapiens) (Q969F8 whole entry, looked up): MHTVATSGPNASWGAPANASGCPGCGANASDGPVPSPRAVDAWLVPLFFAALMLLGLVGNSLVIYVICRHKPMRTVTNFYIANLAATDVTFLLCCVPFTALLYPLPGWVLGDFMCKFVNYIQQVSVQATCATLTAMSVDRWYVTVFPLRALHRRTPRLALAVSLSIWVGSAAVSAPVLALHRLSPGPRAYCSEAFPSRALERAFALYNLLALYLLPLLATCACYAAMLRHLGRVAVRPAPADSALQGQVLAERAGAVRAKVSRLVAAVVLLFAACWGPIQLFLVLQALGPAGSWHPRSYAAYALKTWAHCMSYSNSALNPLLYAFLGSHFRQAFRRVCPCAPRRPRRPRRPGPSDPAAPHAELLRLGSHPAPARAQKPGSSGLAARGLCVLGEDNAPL
# Chain of 5-hydroxytryptamine receptor 2A (Homo sapiens) (P28223 whole entry, looked up): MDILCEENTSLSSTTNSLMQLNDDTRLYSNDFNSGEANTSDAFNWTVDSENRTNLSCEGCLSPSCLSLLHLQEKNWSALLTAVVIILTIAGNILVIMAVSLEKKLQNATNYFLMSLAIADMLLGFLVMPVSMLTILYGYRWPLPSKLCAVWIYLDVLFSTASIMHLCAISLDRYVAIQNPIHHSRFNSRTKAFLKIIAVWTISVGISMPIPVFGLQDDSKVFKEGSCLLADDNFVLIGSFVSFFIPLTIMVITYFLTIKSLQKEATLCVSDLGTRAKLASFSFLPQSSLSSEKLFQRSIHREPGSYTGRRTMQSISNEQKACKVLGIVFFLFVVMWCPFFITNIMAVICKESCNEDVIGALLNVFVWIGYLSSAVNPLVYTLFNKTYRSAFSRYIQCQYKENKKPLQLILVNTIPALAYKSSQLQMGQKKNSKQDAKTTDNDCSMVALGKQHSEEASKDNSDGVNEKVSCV
# Chain of Muscarinic acetylcholine receptor M1 (Homo sapiens) (P11229 whole entry, looked up): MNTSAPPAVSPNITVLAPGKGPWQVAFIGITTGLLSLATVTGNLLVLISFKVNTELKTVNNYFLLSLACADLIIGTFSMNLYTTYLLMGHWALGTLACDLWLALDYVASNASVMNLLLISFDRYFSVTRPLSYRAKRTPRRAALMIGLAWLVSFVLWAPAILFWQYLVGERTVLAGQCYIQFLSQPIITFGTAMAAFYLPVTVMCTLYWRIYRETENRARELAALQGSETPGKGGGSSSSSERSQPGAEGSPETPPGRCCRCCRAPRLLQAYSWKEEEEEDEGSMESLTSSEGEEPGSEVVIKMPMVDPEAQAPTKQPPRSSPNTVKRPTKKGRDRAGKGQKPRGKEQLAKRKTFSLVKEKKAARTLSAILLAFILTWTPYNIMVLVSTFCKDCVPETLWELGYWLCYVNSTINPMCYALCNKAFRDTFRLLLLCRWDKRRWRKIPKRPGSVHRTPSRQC
smiles,measurement,setting,value
CC(C)C[C@@H](N)C(=O)O,"activity change, negative = cytotoxicity",[1],2.62% [at 19 µM]
same,"activity, positive = activation",[2],-3.08% [at 19 µM]
same,activity change,[3],"0.203% [at 11.8 µM, stronger effect = higher value]"
same,activation,[4],-0.242% [at 15.8 µM]
same,activation,[5],-0.27% [at 11.8 µM]
same,activation,[6],-1.67% [at 13.5 µM]
same,activation,[7],-1.65% [at 13.6 µM]
same,"activity change, negative = cytotoxicity",[8],-0.234% [at 13.5 µM]
same,"activity change, negative = cytotoxicity",[9],-2.8% [at 13.5 µM]
same,activation,[10],-0.189% [at 13.5 µM]
same,activation,[11],2.38% [at 15.9 µM]
same,"activity, negative = inhibition",[12],0.917% [at 12.6 µM]
same,activation,[13],10.1% [at 15.8 µM]
same,"activity change, negative = inhibition",[14],-5.02% [at 18.9 µM]
same,"activity change, negative = inhibition",[15],9.37% [at 19 µM]
same,Potency,[16],inactive
same,activation,[17],5.36% [at 19 µM]
same,"activity change, negative = inhibition",[18],4.57% [at 18.9 µM]
CN(C)CCN1CCN(c2cccc(Cl)c2)C1=O,Potency,[1],inactive
same,Potency,[2],inactive
same,Potency,[3],inactive
same,outcome,[4],inactive
same,outcome,[5],inactive
same,Potency,[6],inactive
same,Potency,[7],inactive
same,Potency,[8],inactive
same,Potency,[9],inactive
same,Potency,[10],inactive
same,Potency,[19],1.83 µM (active)
same,Potency,[11],inactive
same,Potency,[13],inactive
same,Potency,[20],inactive
same,Potency,[14],inactive
same,Potency,[15],inactive
same,Potency,[17],13.3 µM (active)
OCc1ccccn1,Potency,[1],inactive
same,Potency,[2],inactive
same,Potency,[3],inactive
same,outcome,[4],inactive
same,outcome,[5],inactive
same,Potency,[6],inactive
same,Potency,[7],inactive
same,Potency,[8],inactive
same,Potency,[9],inactive
same,Potency,[10],inactive
same,Potency,[19],inactive
same,Potency,[12],inactive
same,Potency,[13],inactive
same,Potency,[20],inactive
same,Potency,[14],inactive
same,Potency,[15],inactive
same,Potency,[17],inactive
same,Potency,[18],inactive
C=CC(=O)OCCOC(=O)CCC(=O)O,Potency,[1],inactive
same,Potency,[2],61.1 µM (active)
same,Potency,[3],inactive
same,outcome,[4],inactive
same,outcome,[5],inactive
same,Potency,[6],inactive
same,Potency,[7],inactive
same,Potency,[8],inactive
same,Potency,[9],inactive
same,Potency,[10],inactive
same,Potency,[19],inactive
same,Potency,[11],inactive
same,Potency,[12],inactive
same,Potency,[13],inactive
same,Potency,[15],inactive
same,Potency,[16],inactive
same,Potency,[17],inactive
same,Potency,[18],inactive
CCCCCCCC/C=C\CCCCCCCC(=O)OC[C@@H](O)[C@H]1OC[C@H](O)[C@H]1O,Potency,[1],inactive
same,Potency,[2],inactive
same,Potency,[3],inactive
same,outcome,[4],inactive
same,outcome,[5],inactive
same,Potency,[6],inactive
same,Potency,[7],inactive
same,Potency,[8],inactive
same,Potency,[9],inactive
same,Potency,[10],inactive
same,Potency,[11],inactive
same,Potency,[12],inactive
same,Potency,[13],inactive
same,Potency,[20],inactive
same,Potency,[15],inactive
same,Potency,[16],inactive
CC(C)C[C@H](NC(=O)[C@H](CCc1ccccc1)NC(=O)CN1CCOCC1)C(=O)N[C@@H](Cc1ccccc1)C(=O)N[C@@H](CC(C)C)C(=O)[C@@]1(C)CO1,Potency,[1],0.298 µM (active)
same,Potency,[2],0.106 µM (active)
same,Potency,[3],inactive
same,outcome,[4],inactive
same,outcome,[5],inactive
same,Potency,[6],inactive
same,Potency,[7],inactive
same,Potency,[8],4.46 µM (active)
same,Potency,[9],0.63 µM (active)
same,Potency,[10],0.112 µM (active)
same,Potency,[19],inactive
same,Potency,[12],inactive
same,Potency,[13],inactive
same,Potency,[15],inactive
same,Potency,[16],inactive
same,Potency,[17],inactive
same,Potency,[18],inactive
N[C@H]1C(O)O[C@H](CO)[C@H](O)[C@@H]1O (stereo not given in full),Potency,[1],inactive
same,Potency,[2],inactive
same,Potency,[3],inactive
same,outcome,[4],inactive
same,outcome,[5],inactive
same,Potency,[6],inactive
same,Potency,[7],inactive
same,Potency,[8],inactive
same,Potency,[9],inactive
same,Potency,[10],inactive
same,Potency,[19],inactive
same,Potency,[11],inactive
same,Potency,[12],inactive
same,Potency,[20],inactive
same,Potency,[15],inactive
same,Potency,[17],inactive
